The record followed here is PubChem BioAssay (EPA / NIEHS).

Results filed as inconclusive are left out. The source made the active and inactive calls. How the source made its calls, unless noted: active means hit-call score of the fitted dose curve at least 0.9, where 1 is the maximum; inconclusive means response in the unintended direction; inactive means score below 0.9.

A short description of assay [1]: TOX21_PR_BLA_Followup_Agonist_viability: Viability Assessment in the Tox21 HEK293 Progesterone Receptor (PR) Agonism Beta-lactamase Follow-Up Assay (AID 2283935).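 Further: signal loss means lower viability so actives are cytotoxic.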 In short, it runs like this: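 Viability is read as CellTiter-Glo luminescence, where loss of signal indicates cytotoxicity. The cells are PR-UAS-bla HEK293T given compounds for 16 hr at 37C and 5% CO2, in the same wells used for the bla readout.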

Assay [2] in a line: TOX21_PR_BLA_Followup_Antagonist_viability: Viability Assessment in the Tox21 HEK293 Progesterone Receptor (PR) Antagonism Beta-lactamase Follow-Up Assay (AID 2283936).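 Further: cells exposed to compound with R5020 agonist for 16 h; hits lower the luminescence signal meaning cytotoxicity.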 In short, it runs like this: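 PR-UAS-bla HEK293T cells in medium with 2% charcoal-stripped FBS were treated with compounds plus R5020 for 16 hr at 37C. After the beta-lactamase read, CellTiter-Glo was added to the same wells and luminescence read after 30 min at room temperature.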

Assay [3] can be described thus: TOX21_PR_LUC_Followup_Antagonist_viability: Viability Assessment in the Tox21 HEK293 Progesterone Receptor (PR) Antagonism Luciferase Follow-Up Assay (AID 2283940). In short, it runs like this:
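Loss of CellTiter-Glo ATP signal indicates cytotoxicity in HEK293-PR-A-luc cells grown in 10% charcoal-stripped FBS medium, seeded 3,000 per well and incubated 16 h with compound at 37C.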

The target in assay [4] is PGR (gene 5241) (UniProt P06401). Kind of assay: TOX21_PR_LUC_Followup_Antagonist: Tox21 HEK293 Progesterone Receptor (PR) Antagonism Luciferase Follow-Up Assay (AID 2283938).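 Further: curve fitted upward as signal gain over DMSO baseline despite antagonist label.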 Put shortly:
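Cells are grown 5 days in charcoal-stripped-FBS assay medium, plated, left 5 h, then dosed with compound and incubated 16 h. ONE-Glo reagent is added and luminescence read after 30 min.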

Assay [5] is described as follows: TOX21_PR_LUC_Followup_Agonist_viability: Viability Assessment in the Tox21 HEK293 Progesterone Receptor (PR) Agonism Luciferase Follow-Up Assay (AID 2283941).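 Further: loss of signal means cytotoxicity so actives lower viability.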 Put shortly:
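Seeding: HEK293-PR-A-luc, 3,000 cells/well, 5 h at 37C. Treatment: compound in DMSO, 16 h, 37C. Read: CellTiter-Glo ATP luminescence, signal loss taken as lower viability.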

Assay [6] deals with T1, Thyroid hormone receptor alpha (Rattus norvegicus) + Thyroid hormone receptor beta (Rattus norvegicus) (UniProt P18113+P63059). In words: TOX21_TR_LUC_GH3_Antagonist_Followup: Tox21 GH3 Thyroid Hormone Receptor Antagonism Luciferase Follow-Up Assay (AID 2283942). Put shortly: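 Luminescence read-out (ONE-Glo, 30 min at room temperature) in GH3 reporter cells challenged with 1.0 nM T3 final. Compounds ran at 92 uM to 5nM over 15 concentrations for 24 h; DMSO served as negative control and baseline.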
T1 sequence (P63059 whole entry, looked up): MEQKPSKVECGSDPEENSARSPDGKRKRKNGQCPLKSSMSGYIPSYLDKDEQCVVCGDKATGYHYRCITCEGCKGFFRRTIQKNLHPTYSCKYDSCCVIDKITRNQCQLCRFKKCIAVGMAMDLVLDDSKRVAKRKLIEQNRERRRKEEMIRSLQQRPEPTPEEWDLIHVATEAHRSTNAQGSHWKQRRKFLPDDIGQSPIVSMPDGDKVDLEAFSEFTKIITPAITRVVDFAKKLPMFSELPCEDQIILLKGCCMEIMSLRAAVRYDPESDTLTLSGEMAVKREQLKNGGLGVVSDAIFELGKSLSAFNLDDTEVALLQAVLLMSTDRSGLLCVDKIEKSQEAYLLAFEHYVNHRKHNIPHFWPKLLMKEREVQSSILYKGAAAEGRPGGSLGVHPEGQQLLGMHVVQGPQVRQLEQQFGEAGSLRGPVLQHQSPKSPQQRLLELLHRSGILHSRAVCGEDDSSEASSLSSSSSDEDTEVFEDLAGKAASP
T1 sequence (P18113 whole entry, looked up): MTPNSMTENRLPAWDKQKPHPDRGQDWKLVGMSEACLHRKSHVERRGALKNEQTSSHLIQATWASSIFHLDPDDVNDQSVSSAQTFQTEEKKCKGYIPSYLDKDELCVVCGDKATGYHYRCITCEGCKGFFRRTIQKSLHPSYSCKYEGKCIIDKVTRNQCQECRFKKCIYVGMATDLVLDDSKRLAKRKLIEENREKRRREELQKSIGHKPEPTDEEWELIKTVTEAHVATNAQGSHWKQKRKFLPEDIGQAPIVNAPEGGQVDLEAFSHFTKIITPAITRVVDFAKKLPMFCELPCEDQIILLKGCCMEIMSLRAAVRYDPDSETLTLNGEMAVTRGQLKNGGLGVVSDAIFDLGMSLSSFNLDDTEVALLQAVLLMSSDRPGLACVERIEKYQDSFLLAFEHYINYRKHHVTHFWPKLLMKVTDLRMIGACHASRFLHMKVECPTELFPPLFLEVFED

A short description of assay [7]: TOX21_TRB_BLA_Antagonist_Followup_viability: Viability Assessment in the Tox21 Thyroid Hormone Receptor beta Antagonism Beta-lactamase (BLA) Follow-Up Assay (AID 2283961). Put shortly: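 TRβ-bla HEK293T (human TRβ LBD fused to GAL4 DBD), 3,000 cells/well, 2% charcoal-stripped FBS, phenol red-free medium; 18 h compound exposure, 37C; CellTiter-Glo 30 min RT; luminescence, loss-of-signal readout.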

Assay [8] concerns the target Retinoic acid receptor RXR-alpha (Homo sapiens) (UniProt P19793). Kind of assay: TOX21_TR_RXR_BLA_Antagonist_Followup_ratio: Tox21 Thyroid Hormone Receptor beta Retinoid X Receptor alpha (RXRa) Antagonism Beta-lactamase (BLA) Follow-Up Assay, Ratio (AID 2283972). In short, it runs like this:
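HEK293T RXRa-bla, 2% charcoal-stripped FBS medium, 16 h compound exposure at 37C, qHTS 11 conc x3. CCF4 FRET ratio ch2/ch1 (460:530), DMSO = baseline, loss-of-signal fit.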

Assay [9] has as its target THRA (gene 7067) (UniProt P10827). Kind of assay: TOX21_TRA_COA_Agonist_Followup_ratio: Tox21 Thyroid Hormone Receptor alpha Agonism through Coactivator Recruitment Follow-Up Assay, Ratio (AID 2283948; active means hit-call score of the fitted dose curve at least 0.9, where 1 is the maximum; inactive means score below 0.9). Put shortly: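 Follow-up specificity assay in which TRα ligand-binding domain, expressed as a GST fusion, recruits a fluorescein-labelled SRC-2 peptide. Energy transfer from a terbium anti-GST antibody gives the acceptor/donor ratio, fitted upward relative to DMSO.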

The target of assay [10] is THRB (gene 7068) (UniProt P10828). Kind of assay: TOX21_TRB_BLA_Agonist_Followup_ratio: Tox21 Thyroid Hormone Receptor beta Agonism Beta-lactamase (BLA) Follow-Up Assay, Ratio (AID 2283954). In short, it runs like this:
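Agonist mode: compounds (11-point, triplicate) incubated 18 h with HEK293T cells carrying GAL4-DBD/human TRβ-LBD and UAS-β-lactamase. Blue/green (460/530 nm) FRET ratio read after 2 h CCF4-AM loading; CellTiter-Glo viability run in the same plates.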

Assay [11] has the same target. Kind of assay: TOX21_TRB_COA_Agonist_Followup_ratio: Tox21 Thyroid Hormone Receptor beta Agonism through Coactivator Recruitment Follow-Up Assay, Ratio (AID 2283963; active means hit-call score of the fitted dose curve at least 0.9, where 1 is the maximum; inactive means score below 0.9). In short, it runs like this: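 Cell-free TR-FRET coactivator recruitment: GST-tagged TRβ LBD (5.0 nM) with 0.10% BSA incubated with compound, then fluorescein-SRC-2 peptide (200 nM) and Tb-anti-GST antibody (2 nM) added. 520:495 nm ratio normalized to DMSO (0%) and T3 (100%).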

Assay [12] addresses Retinoic acid receptor RXR-alpha (Homo sapiens) (UniProt P19793). Kind of assay: TOX21_TR_RXR_BLA_Agonist_Followup_ratio: Tox21 Thyroid Hormone Receptor beta Retinoid X Receptor alpha (RXRa) Agonism Beta-lactamase (BLA) Follow-Up Assay, Ratio (AID 2283968). In short, it runs like this:
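Agonism is scored as an increase in the 460:530 nm beta-lactamase substrate ratio over DMSO in RXRa-UAS-bla HEK293T cells exposed for 16 h to 11 compound concentrations.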

Assay [13] addresses PGR (gene 5241) (UniProt P06401). Kind of assay: TOX21_PR_LUC_Followup_Agonist: Tox21 HEK293 Progesterone Receptor (PR) Agonism Luciferase Follow-Up Assay (AID 2283937; active means hit-call score of the fitted dose curve at least 0.9, where 1 is the maximum; inactive means score below 0.9). In short, it runs like this:
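In HEK293 cells stably expressing PR-A with a luciferase reporter, compounds were incubated 16 h at 37C, and induced luminescence was quantified with ONE-Glo, multiplexed with cell viability.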

The nature of assay [14]: CCTE_Harrill_HTTr_Viability_DMEM_6hr: (Pilot) CCTE's 6-hour Cell Viability Assessment for the High-Throughput Transcriptomics (HTTr) Platform, in MCF-7 cells cultured in DMEM + 10% fetal bovine serum, Harrill Lab (AID 2283973; active means hit-call score of the fitted dose curve at least 0.9, where 1 is the maximum; inactive means score below 0.9). In short, it runs like this: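 Propidium iodide uptake imaged by high-content analysis after six hours of chemical treatment in an eight-concentration series. Cells: MCF-7 grown in DMEM with 10% fetal bovine serum; DMSO as baseline.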

Assay [15] can be described thus: CCTE_Harrill_HTTr_Viability_DMEM_12hr: (Pilot) CCTE's 12-hour Cell Viability Assessment for the High-Throughput Transcriptomics (HTTr) Platform, in MCF-7 cells cultured in DMEM + 10% fetal bovine serum, Harrill Lab (AID 2283974; active means hit-call score of the fitted dose curve at least 0.9, where 1 is the maximum; inactive means score below 0.9). In short, it runs like this: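 Propidium iodide dye exclusion imaged by high-content microscopy after 12 h chemical exposure (eight concentrations) of MCF-7 cells grown in DMEM plus 10% FBS; values fitted in both directions relative to DMSO.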

The nature of assay [16]: CCTE_Harrill_HTTr_Viability_DMEM_24hr: (Pilot) CCTE's 24-hour Cell Viability Assessment for the High-Throughput Transcriptomics (HTTr) Platform, in MCF-7 cells cultured in DMEM + 10% fetal bovine serum, Harrill Lab (AID 2283975; active means hit-call score of the fitted dose curve at least 0.9, where 1 is the maximum; inactive means score below 0.9). Put shortly: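 Pilot study: propidium iodide dye exclusion, imaged by high content microscopy, after 24 h compound exposure (eight concentrations) in MCF-7 cultured in DMEM + 10% fetal bovine serum; DMSO served as negative control and baseline.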

Assay [17] can be described thus: CCTE_Harrill_HTTr_Viability_PRF_DMEM_6hr: (Pilot) CCTE's 6-hour Cell Viability Assessment for the High-Throughput Transcriptomics (HTTr) Platform, in MCF-7 cells cultured phenol red-free DMEM + 10% charcoal-stripped fetal bovine serum, Harrill Lab (AID 2283976; active means hit-call score of the fitted dose curve at least 0.9, where 1 is the maximum; inactive means score below 0.9). Put shortly:
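Membrane integrity by high-content imaging of propidium iodide uptake, six hours after dosing with eight concentrations. Cells: MCF-7 grown in phenol red-free DMEM plus 10% charcoal-stripped serum; DMSO serves as baseline for bidirectional fits.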

Assay [18] can be described thus: CCTE_Harrill_HTTr_Viability_PRF_DMEM_12hr: (Pilot) CCTE's 12-hour Cell Viability Assessment for the High-Throughput Transcriptomics (HTTr) Platform, in MCF-7 cells cultured in phenol red-free DMEM + 10% charcoal-stripped fetal bovine serum, Harrill Lab (AID 2283977; active means hit-call score of the fitted dose curve at least 0.9, where 1 is the maximum; inactive means score below 0.9). Put shortly: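 Membrane integrity was scored via propidium iodide dye exclusion imaging, fitted in both directions relative to DMSO. Compounds ran as eight-point dilutions for 12 hours on MCF-7 grown in phenol red-free DMEM plus 10% charcoal-stripped serum.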

Assay [19] has as its target T1, Thyroid hormone receptor alpha (Rattus norvegicus) + Thyroid hormone receptor beta (Rattus norvegicus). In words: TOX21_TR_LUC_GH3_Agonist_Followup: Tox21 GH3 Thyroid Hormone Receptor Agonism Luciferase Follow-Up Assay (AID 2283939). In short, it runs like this: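 Agonist-mode confirmatory run: 15 concentrations (5 nM to 92 uM final) on GH3 rat pituitary cells, 24 h at 37C/5% CO2, T3 as positive control. Luminescence read with ONE-Glo after 30 min.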

Assay [20] can be described thus: TOX21_TR_RXR_BLA_Agonist_Followup_viability: Viability Assessment in the Tox21 Thyroid Hormone Receptor beta Retinoid X Receptor alpha (RXRa) Agonism Beta-lactamase (BLA) Follow-Up Assay (AID 2283970). Put shortly: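 Luminescent ATP read (CellTiter-Glo) after 16h exposure of RXRa-UAS-bla HEK293T cells at 37C/5% CO2. Activity normalized to DMSO; signal loss scored as reduced viability.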

Sequence of PGR (gene 5241) (P06401 whole entry, looked up): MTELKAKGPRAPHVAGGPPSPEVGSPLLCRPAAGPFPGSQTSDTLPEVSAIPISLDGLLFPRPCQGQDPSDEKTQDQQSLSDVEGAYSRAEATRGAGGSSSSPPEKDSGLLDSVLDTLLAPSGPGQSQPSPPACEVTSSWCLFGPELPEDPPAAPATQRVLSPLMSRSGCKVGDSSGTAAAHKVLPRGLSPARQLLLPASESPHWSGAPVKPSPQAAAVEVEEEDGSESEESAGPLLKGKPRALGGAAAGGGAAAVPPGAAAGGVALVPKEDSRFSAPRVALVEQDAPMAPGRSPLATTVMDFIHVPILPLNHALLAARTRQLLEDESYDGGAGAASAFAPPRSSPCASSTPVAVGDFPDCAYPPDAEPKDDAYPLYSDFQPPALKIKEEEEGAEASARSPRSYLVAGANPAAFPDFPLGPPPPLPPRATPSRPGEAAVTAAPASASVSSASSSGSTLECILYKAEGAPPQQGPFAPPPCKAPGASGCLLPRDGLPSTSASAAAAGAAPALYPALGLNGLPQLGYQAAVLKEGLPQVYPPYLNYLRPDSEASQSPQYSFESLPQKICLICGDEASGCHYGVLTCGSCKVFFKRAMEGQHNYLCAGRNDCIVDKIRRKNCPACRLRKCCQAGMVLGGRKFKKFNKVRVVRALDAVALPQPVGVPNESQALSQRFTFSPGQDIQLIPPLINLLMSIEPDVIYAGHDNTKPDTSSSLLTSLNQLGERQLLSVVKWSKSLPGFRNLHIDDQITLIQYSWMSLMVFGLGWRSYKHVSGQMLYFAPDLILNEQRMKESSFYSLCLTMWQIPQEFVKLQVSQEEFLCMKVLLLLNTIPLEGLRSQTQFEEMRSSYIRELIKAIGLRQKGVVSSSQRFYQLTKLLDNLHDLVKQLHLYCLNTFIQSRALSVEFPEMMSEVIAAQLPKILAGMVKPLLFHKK
Sequence of Retinoic acid receptor RXR-alpha (Homo sapiens) (P19793 whole entry, looked up): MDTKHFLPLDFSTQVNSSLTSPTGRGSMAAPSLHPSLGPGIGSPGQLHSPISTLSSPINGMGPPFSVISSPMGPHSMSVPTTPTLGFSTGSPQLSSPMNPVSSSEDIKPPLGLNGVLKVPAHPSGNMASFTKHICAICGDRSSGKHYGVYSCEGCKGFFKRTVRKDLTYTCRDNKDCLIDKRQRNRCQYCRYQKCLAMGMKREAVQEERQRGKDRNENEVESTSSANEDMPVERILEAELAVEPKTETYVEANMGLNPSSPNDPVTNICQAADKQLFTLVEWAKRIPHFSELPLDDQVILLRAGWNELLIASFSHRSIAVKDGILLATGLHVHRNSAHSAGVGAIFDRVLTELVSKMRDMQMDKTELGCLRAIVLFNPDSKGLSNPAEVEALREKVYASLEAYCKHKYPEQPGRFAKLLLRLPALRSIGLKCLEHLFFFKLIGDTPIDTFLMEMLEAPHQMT
Sequence of THRB (gene 7068) (P10828 whole entry, looked up, the tested form may be a part): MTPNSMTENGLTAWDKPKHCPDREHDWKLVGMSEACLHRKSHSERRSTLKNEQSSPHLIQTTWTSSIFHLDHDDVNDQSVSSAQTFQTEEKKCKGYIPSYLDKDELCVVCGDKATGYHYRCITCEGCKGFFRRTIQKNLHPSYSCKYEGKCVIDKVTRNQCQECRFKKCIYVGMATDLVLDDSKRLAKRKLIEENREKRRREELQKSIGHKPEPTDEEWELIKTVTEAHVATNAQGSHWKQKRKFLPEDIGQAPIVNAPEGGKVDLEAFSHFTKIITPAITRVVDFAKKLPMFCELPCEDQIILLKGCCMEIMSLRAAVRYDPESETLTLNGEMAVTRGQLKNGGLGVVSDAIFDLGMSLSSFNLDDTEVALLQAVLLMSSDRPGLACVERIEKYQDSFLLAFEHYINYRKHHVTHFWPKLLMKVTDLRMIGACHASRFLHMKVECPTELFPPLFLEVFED
Sequence of THRA (gene 7067) (P10827 whole entry, looked up, the tested form may be a part): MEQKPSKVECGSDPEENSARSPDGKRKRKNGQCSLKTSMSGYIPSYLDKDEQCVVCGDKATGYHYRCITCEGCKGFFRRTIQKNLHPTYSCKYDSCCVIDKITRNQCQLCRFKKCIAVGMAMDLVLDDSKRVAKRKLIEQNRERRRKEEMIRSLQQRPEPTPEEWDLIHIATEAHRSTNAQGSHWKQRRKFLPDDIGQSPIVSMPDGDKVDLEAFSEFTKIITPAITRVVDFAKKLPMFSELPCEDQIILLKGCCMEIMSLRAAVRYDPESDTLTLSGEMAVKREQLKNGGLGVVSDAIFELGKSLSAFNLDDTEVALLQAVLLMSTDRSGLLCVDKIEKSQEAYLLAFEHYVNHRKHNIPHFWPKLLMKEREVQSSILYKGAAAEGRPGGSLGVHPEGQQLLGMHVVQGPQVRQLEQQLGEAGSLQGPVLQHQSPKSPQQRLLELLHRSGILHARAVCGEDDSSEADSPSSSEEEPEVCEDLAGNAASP

For `Oc1ccc2ccccc2c1N=Nc1ccccc1`, the molecule was called inactive in [1], in assay [2] and in [3].

Consider `C[C@]12C=CC(=O)C=C1CC[C@@H]1[C@@H]2C(=O)C[C@@]2(C)[C@H]1CC[C@]2(O)C(=O)CO`, for which the outcome in [1], in assay [4], in [3] and in [5] was inactive.

With `Nc1nc(N)c2nc(CNc3ccc(C(=O)N[C@@H](CCC(=O)O)C(=O)O)cc3)cnc2n1`, the result in assay [6], in assay [7] and in assay [8] was inactive.

In general, AC50 refers to the midpoint of the concentration-response curve, whichever way the signal moves. On to `Cc1cc(NC(=O)C(=O)O)cc(C)c1Oc1ccc(O)c2c1CCC2`, for which the AC50 is 3.53 nM (active) in assay [9], 84.8 nM (active) in assay [10], 2.27 nM (active) in assay [11] and 21600 nM (active) in assay [12].

For `CCc1c(C(=O)NN2CCCCC2)nn(-c2ccc(Cl)cc2Cl)c1-c1ccc(Br)cc1`, the call in [1], in assay [2], in assay [13], in [4] and in [3] was inactive.

On to `CCOc1ccc2c(c1)C(C)=CC(C)(C)N2`, for which the call in assay [1], in [2], in assay [13], in [4] and in [5] was inactive.

In the case of `O=c1c(O)c(-c2ccc(O)c(O)c2)oc2cc(O)cc(O)c12`, the call in assay [4] was inactive.

Take `CCOC(=O)C(C)(C)Oc1ccc(Cl)cc1`: the result in [14], in assay [15], in [16], in assay [17] and in [18] was inactive.

For the molecule `Oc1ccc2c(c1)OC[C@@H](N1CCC(O)(c3ccc(F)cc3)CC1)[C@H]2O`, the molecule was called inactive in assay [1], in assay [2], in [4], in assay [3] and in assay [5].

`CCCCCCCCCCC`: the result in [19], in assay [9], in [10], in assay [11], in [12] and in assay [20] was inactive.
